According to PubChem BioAssay AID1456 (Vanderbilt High Throughput Screening Facility, 2008):
About 4,100 (2.2%) of roughly 190,000 compounds were called active. Only a selection was taken, and actives are over-represented in it overall. A number with no mark means an inactive call.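 Rule for the calls: active = thallium flux slope and its plate-corrected score both differing from the plate sample mean at a set confidence after two filtering rounds, in either direction; inactive = the rest.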

Molecular target: Solute carrier family 12 member 5 (Homo sapiens) (UniProt Q9H2X9)
Test: KCC2 cotransporter modulators, thallium flux, primary screen, cell-based, HEK293 KCC2, FluoZin-2 fluorescence, MLSMR (AID 1456);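 note: slope of fluorescence scaled to starting intensity during 10 to 20 s after thallium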
Details: KCC2 cells, thallium flux FluoZin-2 fluorescence; at 10 µM

Sequence of Solute carrier family 12 member 5 (Homo sapiens) (Q9H2X9 whole entry, looked up): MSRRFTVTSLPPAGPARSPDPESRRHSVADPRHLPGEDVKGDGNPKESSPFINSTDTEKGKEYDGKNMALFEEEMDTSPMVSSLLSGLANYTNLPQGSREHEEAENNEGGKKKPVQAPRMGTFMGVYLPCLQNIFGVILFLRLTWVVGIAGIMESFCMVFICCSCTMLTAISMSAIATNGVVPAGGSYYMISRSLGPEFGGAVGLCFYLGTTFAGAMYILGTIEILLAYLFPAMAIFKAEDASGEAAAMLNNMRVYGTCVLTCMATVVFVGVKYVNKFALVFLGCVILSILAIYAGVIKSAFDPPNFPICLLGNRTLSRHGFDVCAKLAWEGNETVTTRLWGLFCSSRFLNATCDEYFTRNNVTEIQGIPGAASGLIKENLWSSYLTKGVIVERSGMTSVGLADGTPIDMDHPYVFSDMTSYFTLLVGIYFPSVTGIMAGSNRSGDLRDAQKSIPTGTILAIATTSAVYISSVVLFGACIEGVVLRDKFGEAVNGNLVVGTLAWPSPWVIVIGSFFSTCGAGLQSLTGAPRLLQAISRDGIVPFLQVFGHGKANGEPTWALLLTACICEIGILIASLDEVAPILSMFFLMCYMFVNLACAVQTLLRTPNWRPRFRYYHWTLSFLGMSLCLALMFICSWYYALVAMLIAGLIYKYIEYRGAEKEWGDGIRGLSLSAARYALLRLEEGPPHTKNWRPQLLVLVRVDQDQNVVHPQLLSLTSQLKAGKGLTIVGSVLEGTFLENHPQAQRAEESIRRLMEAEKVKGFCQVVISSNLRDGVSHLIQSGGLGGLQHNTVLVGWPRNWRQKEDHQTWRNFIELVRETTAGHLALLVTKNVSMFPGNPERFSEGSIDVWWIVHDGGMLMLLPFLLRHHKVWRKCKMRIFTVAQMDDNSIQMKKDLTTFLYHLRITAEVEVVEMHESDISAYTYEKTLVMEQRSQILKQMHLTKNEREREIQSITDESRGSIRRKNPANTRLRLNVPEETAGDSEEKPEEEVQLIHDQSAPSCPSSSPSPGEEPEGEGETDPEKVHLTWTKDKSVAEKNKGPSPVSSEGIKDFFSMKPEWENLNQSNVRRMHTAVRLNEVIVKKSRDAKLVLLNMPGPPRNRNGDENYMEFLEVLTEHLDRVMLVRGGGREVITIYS

SMILES | B-score of Tl+ flux slope (higher = more flux/activation; lower = inhibition)
O=C(CCCn1c(=O)[nH]c2cc(Cl)ccc2c1=O)NCCN1CCN(c2ccccc2)CC1 | -1.09
O=C(Nc1ccccc1)/C(=C/c1ccc([N+](=O)[O-])cc1)NC(=O)c1ccccc1 | 0.951
O=C(CSc1nc2ccccc2s1)Nc1ccc(C(=O)O)cc1 | 0.381
CCNC(=S)NNC(=O)Cc1ccccc1 | 0.737
CCOc1ccc2[nH]c(=O)c(CN(Cc3nnnn3Cc3ccccc3)CC3CCCO3)cc2c1 (stereo not given) | 0.154
CC1=C(C(N)=O)C(c2ccc3c(c2)OCO3)n2nc(-c3cccc(C)c3)nc2N1 (stereo not given) | -0.546
COc1ccccc1OCC(=O)O/N=C(\N)c1ccccn1 | 0.265
COc1cc(/C=C2/C(=O)ON=C2C)ccc1OCc1cccc(F)c1 | 0.0292
Cc1cc(C)c2cc(CN(Cc3cccs3)Cc3nnnn3CC3CCCO3)c(=O)[nH]c2c1 (stereo not given) | -3.73 (active)
Cc1cc(C)cc(NC(=O)NC2CCN(CC(=O)Nc3cccc(Cl)c3C)CC2)c1 | 0.963
c1ccc(Nc2n[nH]nc2-c2ccccc2)cc1 | -0.551
Cc1cc([N+](=O)[O-])nn1Cc1ccc(F)cc1 | -0.826
CC(C)n1c(O)c(N=Nc2ccccn2)c2ccccc21 | 5.67 (active)
O=C(Nc1ccn(Cc2ccc(F)cc2)n1)c1ccncc1 | -1.12
CCOC(=O)c1cn[nH]c1NC(=S)Nc1ccccc1 | 0.559
CCOC(=O)c1c(C)oc(C)c(C(=O)OCC)c1=O | -0.18
Cc1cc(N)n(-c2ccc(S(=O)(=O)N3CCCC3)cc2[N+](=O)[O-])n1 | -0.0325
O=C(Nc1ccn(Cc2ccccc2)n1)c1n[nH]c([N+](=O)[O-])c1Cl | -5.21
O=C(C1=C(O)C(=O)N(CCOCCO)C1c1ccccn1)c1cccs1 (stereo not given) | 0.0733
O=C(Nc1ccccc1)Nc1ccc(C(F)(F)F)cn1 | 0.765
O=C(CCl)N(Cc1cccc([N+](=O)[O-])c1)c1cccc(Cl)c1 | -0.452
CCCC(=O)Nc1nnc(-c2ccccc2)o1 | 1.22
CCCCn1c(=S)[nH]c2cc(S(=O)(=O)N3CCCCC3)ccc21 | 0.854
COC(=O)c1cc(S(=O)(=O)N2CCC(C(N)=O)CC2)oc1C | 0.506

SMILES | B-score of Tl+ flux slope (higher = more flux/activation; lower = inhibition)
Cc1cc(C(=O)NNC(=S)NC(C)c2ccccc2)cs1 (stereo not given) | -1.17
C/C(=N/NC(=O)CN1CCN(S(=O)(=O)c2ccc(Br)cc2)CC1)c1ccncc1 | 0.498
O=C(Nc1ccccc1)C1CC(=O)n2c(nc3ccccc32)N1 (stereo not given) | 0.778
Cc1cccc(-n2cnc(C(=O)NNC(=S)Nc3ccccc3)c2)n1 | -1.44
COc1ccc(CC(=O)NCC(=O)N/N=C/c2cc(Br)ccc2OC)cc1 | -1.94
Cc1ccc(OCc2n[nH]c(=S)n2-c2ccc(C)cc2)cc1 | 13.5 (active)
Cc1cccc(N(C)C(=O)c2cc3c(=O)[nH]c4ccc(C)cc4c3s2)c1 | 0.185
Cc1ccc(SCc2c(C(=O)N/N=C/C3CC=CCC3)nnn2-c2nonc2N)cc1 (stereo not given) | -0.374
COC(=O)c1nc2ccccc2s1 | -0.0154
Cc1ccccc1Cn1c2ccccc2c2cnn(CC(=O)NCc3ccco3)c(=O)c21 | -0.21
Clc1ccc(C[n+]2cc(-c3ccccc3)n3c2CCC3)cc1 | 0.476
COc1ccnc(Oc2ccccc2)c1-c1ncn[nH]1 | 0.306
CCOc1ccccc1C1CC(c2ccc(Cl)cc2)Nc2nc(N)nn21 (stereo not given) | -3.62 (active)
CCCNc1ncnc2sc(C)c(C)c12 | -0.897
Cc1ccc(N(C(=O)c2sc(C)nc2C)C(C(=O)NC(C)(C)C)c2ccncc2)cc1 (stereo not given) | 0.0067
Cc1ccc(OCc2nc(C#N)c(N3CCCC3)o2)cc1 | -0.743
CCCOC(=O)CC1C(=O)NCCN1Cc1ccc(F)cc1 (stereo not given) | -4.12 (active)
O=[N+]([O-])/C=C1\CCCCCN1 | 0.62
COc1cccc(C(=O)n2ccc(-c3cccs3)n2)c1 | 0.604
C=CCn1c(=S)[nH]c2nc3c(cc2c1=O)COC(C)(C)C3 | 3.61 (active)
CCCCSc1[nH]c(=O)c(C(=O)OCC)cc1C#N | 13 (active)
C/C(=N\NC(=S)Nc1ccc(C)cc1)c1cc2ccccc2o1 | 90.2 (active)
C/C(CC(=O)NC(C)c1ccccc1)=N\NC(N)=S (stereo not given) | -0.13
CC(O)c1nc2c(c(=O)n(C)c(=O)n2C)n1C (stereo not given) | 0.852

SMILES | B-score of Tl+ flux slope (higher = more flux/activation; lower = inhibition)
O=c1oc2ccccc2cc1-c1cn(-c2ccccc2)c(=S)[nH]1 | 7.21 (active)
Cc1cc(C(=O)CSc2nc(N)cc(=O)[nH]2)c(C)n1Cc1ccco1 | -0.287
CC(=O)NC(=S)Nc1ccc(NC(=S)NC(=O)c2ccc([N+](=O)[O-])cc2)cc1 | 0.484
NS(=O)(=O)c1ccc(NC(=S)NC(=O)c2cccnc2)cc1 | 1.98 (active)
Cc1ccc(C(=O)NNc2ncnc3ccccc23)cc1 | 0.377
Cc1nnc(C)c2c(C)n(N)c(C)c12 | 0.198
Cc1ccc(/C=N/NC(=O)CNC(=O)COc2ccccc2)o1 | 1.42
c1cncc(-c2nnc3n2C2(CCCCC2)Cc2ccccc2-3)c1 | 4.46 (active)
O=C(Cn1cnc2cc([N+](=O)[O-])ccc2c1=O)NC(=O)NCc1ccccc1 | -0.182
C/C(Cc1ccccc1)=N\NC(=O)CNC(=O)c1ccc2c(c1)OCCO2 | 0.0985
COc1ccccc1NC(=S)NC(=O)C(C)C | 1.52
CCC1=C/C(=C\c2ccc3c(c2)OCO3)C(=O)S1 | -8.87 (active)
O=C(CCCN1C(=O)/C(=C/c2ccccc2)SC1=S)Nc1ccc(O)cc1 | -0.0883
CCCCN1Cc2c(nc3cc(-c4ccccc4)[nH]n3c2=O)C1=O | -0.758
CC1CCCCN1S(=O)(=O)c1ccc(S(=O)(=O)N(CC(=O)Nc2ccccc2)Cc2cccs2)cc1 (stereo not given) | 0.0298
O=C(O)c1cccnc1Sc1ncnc2sc3c(c12)CCC3 | 2.47
COc1ccc(OC)c2sc(NC(=O)C3COc4ccccc4O3)nc12 (stereo not given) | -1.33
O=C(NCC1CCCO1)c1ccccc1-c1nc(-c2ccccc2Cl)no1 (stereo not given) | -1.09
COc1ccc(CNC(=O)CCC(=O)Nc2nnc(C(C)C)s2)cc1 | 0.0451
Cc1ccc(-c2nc3ccccc3[nH]c2=O)cc1 | 0.871
COc1ccc(/C=C/C(=O)c2ccc(OC)cc2O)cc1 | -1.21
O=C(NC(=S)Nc1cccc2c(O)cccc12)c1cccc(Br)c1 | 1.46
Nc1cccc(S(=O)(=O)Nc2ccc(SC(F)F)cc2)c1 | -0.199
CN(C)CCn1c(=S)[nH]c2ccc(Cl)cc2c1=O | 4.34 (active)

SMILES | B-score of Tl+ flux slope (higher = more flux/activation; lower = inhibition)
O=C(CCc1ccccc1)Nc1ncc([N+](=O)[O-])s1 | -3
CCc1ccc2nc3sc(C(=O)Nc4nnc(CC)s4)c(N)c3cc2c1 | -4.25 (active)
CCN(CCNC(=O)C1=C(C)C(=O)OC12CCC(C)CC2)c1ccccc1 (stereo not given) | 0.78
CC(CC(=O)Nc1cc(C(F)(F)F)ccc1Cl)c1ccccc1 (stereo not given) | -1.96
CC(=O)Nc1ccc(OCC(=O)NCc2ccc(C)cc2)cc1 | -0.00613
Cc1cccc(OCC(=O)NC(=S)Nc2ccccc2N2CCOCC2)c1 | 8.7 (active)
CC(C)C(NC(=O)c1ccc(Cl)cc1)C(=O)O (stereo not given) | 1.28
Cc1cccc(-n2c(=O)c3c(C)c(C)sc3n(CC(N)=O)c2=O)c1 | 0.771
COc1ccc(Cl)cc1NC(=O)CN(C)C(=O)CNC(=O)C12CC3CC(CC(C3)C1)C2 | 0.0604
O=C(O)CCCCCCCCCC[n+]1ccccc1 | 0.183
Cc1ccc(Oc2cnn(-c3ccccc3)c(=O)c2Br)cc1 | -2.71
N#Cc1c(-c2ccc(Cl)cc2)c2c([nH]c1=S)CCCC2 | 13.8 (active)
Cc1ccc(/C=N/NC(=S)Nc2cccc(S(=O)(=O)N(C)C)c2)o1 | 11.8 (active)
CCOc1ccc(NC(=S)N2CCCCCC2)cc1 | -0.294
O=S(=O)(NC(=S)Nc1ccccc1)c1ccc(F)cc1 | 0.866
O=C(Nc1ccccc1F)C1C2C=CC3(O2)C1C(=O)N(c1cccnc1)C3C(=O)NC1CCCCC1 (stereo not given) | -6.39 (active)
COc1ccccc1P(=O)(c1ccccc1)c1ccccc1NC(C)=O (stereo not given) | 0.0591
CCCNc1c(N)c(=O)c1=O | 0.441
COc1cc2nc(Cl)nc(NCCO)c2cc1OC | 0.407
COc1ccc(NC(=O)C2=NNC(=O)CC2)cc1S(=O)(=O)N1CCCCC1 | 1.01
CSc1nc2sc3c(c2c(=O)[nH]1)CCc1ccccc1-3 | 0.526
CCn1c(O)c(N=NC2=NC(=O)CS2)c2cc(C)ccc21 | 8.24 (active)
O=C(Nc1ccccc1)c1ccc2c(c1)OCO2 | 1.15
